# Results: ChEMBL document CHEMBL4513216, “Probing the Open Global Health Chemical Diversity Library for Multistage-Active Starting Points for Next-Generation Antimalarials” (ACS Infect Dis, 2020)
# The campaign covered roughly 69,000 compounds. About 8,600 (12%) showed an effect of 50% or more. The entries come from a sample that favours strong results as a whole.
# System: Plasmodium berghei
# Assay: Screen against P. berghei liver stage (PbLuc), transformed with Luciferase, at 10uM
# Format: functional, HepG2
# Conditions: tested at 10 uM
row,Compound,INHIBITION
1,O=C(NCCC1CCN(CC(F)(F)F)CC1)C1CCOC1 (stereo unspecified),26.1%
2,CCCc1nc(N[C@H]2COC[C@@H]2N2CCCCC2)c2cnn(C)c2n1,-19.8%
3,CCn1nc(C)c(NC(=O)CN2CCN(C(C)=O)CC2)c1C,-4.23%
4,Cc1cc(CN2CCC(C3CCN(CCc4ccccc4)C3)CC2)[nH]n1 (stereo unspecified),11.9%
5,Cc1nn(C)c(Cl)c1S(=O)(=O)N(C)C,12.3%
6,CN(Cc1ccsc1)C(=O)c1cc2c([nH]c1=O)CCC2,-9.6%
7,COc1ccc(-c2nnsc2C(=O)N2CCC(C(N)=O)CC2)cc1,90.4%
8,CC(C)CC(=O)N1Cc2ccccc2CC1C(=O)Nc1nccs1 (stereo unspecified),31.6%
9,Cc1ccc(CCNc2ncnc3sc4c(c23)CCNC4)o1,-158%
10,COc1ccccc1C1CNC(=O)c2nc(-c3cnn(C)c3)[nH]c2C1 (stereo unspecified),-36.5%
11,COc1cc(N2CCC3(CCN(Cc4csc(C)n4)C3=O)C2)ncn1 (stereo unspecified),90.1%
12,CCOc1ccc(CNC(=O)N(C)Cc2ncnn2C)cc1C,49%
13,O=C(c1nc(Cc2c[nH]c3ccccc23)no1)N1CCCC1,25.2%
14,CC1CNC(=O)CCN1Cc1cc(O)c2cccc(F)c2n1 (stereo unspecified),51.2%
15,CN(Cc1ccncc1)C(=O)NCc1cn(-c2ccccc2)nn1,56.3%
16,Cc1nc(CCN(C)C(=O)CCNC(=O)c2ccccc2F)no1,43.9%
17,O=C(CCOCC(F)(F)F)N1CCCC1c1noc(C2CC2)n1 (stereo unspecified),-21.5%
18,Cc1cnn(CC2CN(Cc3nc4ccccc4o3)CCO2)c1 (stereo unspecified),-61.4%
19,c1ccc(N2CCCC3(COCCN(c4nccs4)C3)C2)nc1 (stereo unspecified),68.5%
20,CC(NC(=O)N1CCCC1)c1ccc(S(N)(=O)=O)cc1 (stereo unspecified),33.7%
21,CNc1nc2c(s1)C(=O)CN(C(=O)NCCc1ccccc1)C2,23.4%
22,CCS(=O)(=O)NC(CCSC)C(=O)Nc1cccc(C)c1C (stereo unspecified),26.9%
23,c1cc(CO[C@@H]2CN(Cc3ccoc3)[C@@H]3CCCO[C@@H]32)ccn1,47.5%
24,NCCC(=O)Nc1ccc(-c2ccccc2)cc1,14.5%
25,Cc1nn(C)cc1C(C)Nc1ncc(C(N)=O)cc1Cl (stereo unspecified),71.1%
26,CCN(CC1CCOC1)C(=O)c1ccc(N2CCOCC2)c(F)c1 (stereo unspecified),66.2%

row,Compound,INHIBITION
1,Cc1ccn(-c2ccccc2NCc2cscn2)n1,52.4%
2,O=C(c1cscn1)N1CC[C@@H]2[C@@H]1CCN2C1CCOCC1,-23.1%
3,CCn1c(=O)n(CCC(=O)N(C)Cc2ccc(C)o2)c2ccccc21,15.4%
4,CC(C)(C)CCNC(=O)c1ccc(Cl)c(NS(C)(=O)=O)c1,-3.81%
5,Cc1cc(NCCc2c[nH]cn2)nc(-c2cccnc2)n1,-14.1%
6,CN(CC1(C)COC1)C(=O)c1cc(-c2ccnn2C)nc2ccccc12,1.9%
7,O=C(Cc1ccc2c(c1)OCC2)Nc1nc(C(F)(F)F)n[nH]1,28.6%
8,COCCCn1ccc(NS(=O)(=O)c2cc(F)c(C)cc2F)n1,23.1%
9,COc1ccc(N2CCC(NS(=O)(=O)N(C)C(C)C)CC2)cc1,34.1%
10,Cc1nc2c(C)cccc2cc1C(=O)N1CCC2(CCNCC2)CC1,47.7%
11,Cc1nnc(NCC2(c3ccccc3)CC2)c(C#N)c1C,9.48%
12,c1cnc(N2CCOC3(CCN(CC4CCOC4)CC3)C2)nc1 (stereo unspecified),8.64%
13,Cc1nc(-c2ccc(F)c(F)c2)cc(C2CCNCC2)n1,-2.09%
14,CCNC(=O)C1CCN(c2cc(CC)nc3ccnn23)C1 (stereo unspecified),52.2%
15,CS(=O)(=O)c1snnc1C1CCN(Cc2ccncc2)CC1,67.7%
16,Cn1cc(CN2CCC3(CC2)NC(=O)CC3c2ccncc2)cn1 (stereo unspecified),14.6%
17,Cc1ccc(C2COCCN2C(=O)c2ccsc2)o1 (stereo unspecified),3.77%
18,Cc1cnn(C2CCCN(C(=O)c3ccc(NC4CC4)nc3)C2)c1 (stereo unspecified),-22.9%
19,CC(C)c1ncncc1C(=O)N1CCN(Cc2cscn2)CC1,49.3%
20,CN1CCN(C(=O)c2ccc3c(c2)nc(N2CCOCC2)n3C)CC1=O,-18.9%
21,CC1CCN(CCNC(=O)Nc2ccc(F)cc2Cl)CC1,56.4%
22,COCCN1CCC(CN(Cc2ccncc2)C2CCC2)CC1,43.7%
23,O=C1CCC(=O)N1CCn1nnc(-c2cccc(Cl)c2)n1,-5.57%
24,O=C(Cn1ccnc1)N1C[C@@H]2CC[C@H](Oc3ccccc3F)[C@@H]2C1,-6.92%
25,Nc1nc(SCc2ccc3c(c2)OCO3)ns1,-14.2%
